Test results published in the supplement of paper PMC3334620.
In all, about 33,000 sequences were measured (“E-score (-0.5 to 0.5)”: median about -0.04, highest 2% from about 0.36 on). The full list was thinned out, with the highest values kept by preference.

target: T1, Hmlalpha2 (UniProt P0CY09); assay: PBM E-score (8-mer binding enrichment) (E-score (-0.5 to 0.5)); higher = stronger / more preferred TF binding; conditions: protein concentration: 200 nM; construct: GST-full length
T1 sequence: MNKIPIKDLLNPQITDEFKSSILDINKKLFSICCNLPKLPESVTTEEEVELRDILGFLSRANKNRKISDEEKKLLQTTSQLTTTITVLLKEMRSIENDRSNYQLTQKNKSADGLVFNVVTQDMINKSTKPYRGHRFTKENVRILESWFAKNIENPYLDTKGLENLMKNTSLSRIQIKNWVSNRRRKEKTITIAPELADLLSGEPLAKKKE
In short: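 GST-tagged yeast TFs (full-length or DNA-binding domain) were made by PURExpress in vitro transcription/translation and applied at about 100-200 nM to universal all-10-mer Agilent arrays. The arrays were made double-stranded by primer extension, on fresh or once-stripped slides. Bound protein was detected with fluorescent anti-GST, and scans were normalised with masliner. Each ungapped eight-base word, pooled with its reverse complement, received an E-score (modified Wilcoxon-Mann-Whitney statistic) from the Universal PBM Analysis Suite.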

First: ACACGACC
Second: CCACGACC
The “PBM E-score” value of the first is higher: 0.396 for the first, -0.0888 for the second.

Compared with ACACGAGG, ACACGAAT is higher in “PBM E-score” value: 0.292 for the first, 0.356 for the second.

First: ACACGACG
Second: AAACGACT
The “PBM E-score” value of the first is higher: 0.42 for the first, -0.0906 for the second.

Going from AGACGACG to ACACGACT, the “PBM E-score” value rises from -0.129 to 0.391.

Compared with ACACGAGT, CCACGACG is lower in “PBM E-score” value: 0.389 for the first, -0.097 for the second.

Going from AAATGCAG to ACCCGACC, the “PBM E-score” value falls from -0.012 to -0.145.

First: ACTAACGG
Second: CCACGACA
The “PBM E-score” value of the first is lower: -0.168 for the first, -0.103 for the second.

Going from TCACGACA to ACACGACA, the “PBM E-score” value rises from 0.116 to 0.412.

Compared with ATTACGCC, CTTACGCA is higher in “PBM E-score” value: 0.187 for the first, 0.341 for the second.

First: ATTACGCG
Second: GTTACGCA
The “PBM E-score” value of the first is higher: 0.467 for the first, 0.277 for the second.

Going from ATTACGGG to ATTACGCA, the “PBM E-score” value rises from -0.0184 to 0.435.

Going from CGAAGAGC to CCAAGCAG, the “PBM E-score” value falls from -0.12 to -0.127.

First: AACAGCTA
Second: ACCTGAGG
The “PBM E-score” value of the first is higher: 0.115 for the first, -0.266 for the second.

Going from TATTAACA to TATTAAAA, the “PBM E-score” value falls from 0.428 to 0.24.

First: AATTAACT
Second: CATTAACA
The “PBM E-score” value of the first is lower: 0.173 for the first, 0.409 for the second.

First: AATTAACA
Second: GATTAACA
The “PBM E-score” value of the first is higher: 0.425 for the first, 0.413 for the second.

First: TATTAATA
Second: CATTAACG
The “PBM E-score” value of the first is lower: 0.173 for the first, 0.277 for the second.

First: GATTAACC
Second: AATTAACC
The “PBM E-score” value of the first is lower: -0.108 for the first, 0.104 for the second.

Compared with CATTAACC, GATTAAGA is lower in “PBM E-score” value: 0.128 for the first, 0.0797 for the second.

Compared with GGCAGTTA, CACCGGGC is lower in “PBM E-score” value: 0.0486 for the first, -0.256 for the second.

Compared with ATGGTATA, CTTGACTC is lower in “PBM E-score” value: 0.178 for the first, -0.216 for the second.

First: GCAAGCTA
Second: ATTTGCTG
The “PBM E-score” value of the first is lower: 0.0155 for the first, 0.024 for the second.

First: CTACACCA
Second: CTACACTA
The “PBM E-score” value of the first is lower: 0.165 for the first, 0.208 for the second.

Compared with CTACACGA, CGACACGC is lower in “PBM E-score” value: 0.451 for the first, 0.243 for the second.

First: CTACACGC
Second: CTACACTC
The “PBM E-score” value of the first is higher: 0.428 for the first, 0.145 for the second.

First: GTACACGA
Second: GTACACTA
The “PBM E-score” value of the first is higher: 0.425 for the first, 0.135 for the second.

First: GTACACCA
Second: AGCCACCG
The “PBM E-score” value of the first is higher: 0.089 for the first, -0.248 for the second.

First: CCCACCAC
Second: ATACGCCA
The “PBM E-score” value of the first is lower: -0.191 for the first, -0.109 for the second.

Going from CAATACAA to AAATACTT, the “PBM E-score” value falls from 0.256 to 0.208.

Going from AAATACGT to AAATACAT, the “PBM E-score” value rises from 0.246 to 0.441.

Going from TAATACAA to AAATACAG, the “PBM E-score” value falls from 0.375 to 0.172.

First: AAATACAC
Second: CAATACAG
The “PBM E-score” value of the first is higher: 0.431 for the first, 0.0335 for the second.

Compared with CAATACAC, TCATACAA is lower in “PBM E-score” value: 0.431 for the first, 0.0397 for the second.

Compared with AAATACAA, CAATATAC is lower in “PBM E-score” value: 0.347 for the first, 0.131 for the second.

Going from GTGGGACA to AGCTGTTA, the “PBM E-score” value rises from -0.0285 to 0.0595.

First: CGGTGCGA
Second: CACTGTTA
The “PBM E-score” value of the first is lower: -0.141 for the first, 0.0828 for the second.

Going from ACGCTACG to GACCGTCC, the “PBM E-score” value falls from 0.0651 to -0.302.

Compared with TAAGGCCA, TAAGCAGA is lower in “PBM E-score” value: 0.0046 for the first, 0.00375 for the second.

First: AGAATCTG
Second: GGTGGACA
The “PBM E-score” value of the first is lower: -0.187 for the first, -0.0373 for the second.

Going from GAATACAA to GAATACAC, the “PBM E-score” value rises from 0.352 to 0.451.

Compared with GAATACGC, CCAGGCAG is lower in “PBM E-score” value: 0.357 for the first, -0.272 for the second.

First: AGACCTGC
Second: CTTCGGCA
The “PBM E-score” value of the first is higher: -0.0816 for the first, -0.198 for the second.

First: AAAAACAT
Second: GTAAAAAC
The “PBM E-score” value of the first is lower: 0.297 for the first, 0.385 for the second.

Going from CTAAAAAC to ATAAACAC, the “PBM E-score” value rises from 0.0815 to 0.365.

Compared with ATAAACAG, GTAAAAAA is higher in “PBM E-score” value: 0.0861 for the first, 0.286 for the second.

First: CTAAACAC
Second: ATAAACAT
The “PBM E-score” value of the first is lower: 0.296 for the first, 0.383 for the second.

Going from GGAAACAC to ATAAACAA, the “PBM E-score” value rises from 0.119 to 0.323.

Going from GTAAACAC to ACAAACAT, the “PBM E-score” value falls from 0.416 to 0.305.

Going from ATACCTCA to AGCATTGC, the “PBM E-score” value rises from -0.072 to 0.0222.

Going from AGCGGGGA to CGTTGAAA, the “PBM E-score” value rises from -0.24 to 0.0902.

Going from TACGGCCA to CTAAACAA, the “PBM E-score” value rises from -0.262 to 0.0668.

Going from GTAAACAA to TTAAACAA, the “PBM E-score” value falls from 0.37 to 0.274.

Compared with ATGCTAAG, CGTCGAAC is higher in “PBM E-score” value: 0.027 for the first, 0.0323 for the second.

Compared with GGGGTGTA, AGTGTGTA is higher in “PBM E-score” value: 0.0612 for the first, 0.395 for the second.

Going from AGTGTGTG to CGTGTGCA, the “PBM E-score” value falls from 0.127 to 0.0955.

Compared with CGTGTGTC, AGTGTACA is higher in “PBM E-score” value: 0.2 for the first, 0.301 for the second.

Going from GGTGTGCA to GGTGTGTA, the “PBM E-score” value rises from -0.155 to 0.423.

Compared with CGTGTACA, CGTGTGTA is lower in “PBM E-score” value: 0.467 for the first, 0.413 for the second.

Compared with AGTGTGTC, CGTGTACC is higher in “PBM E-score” value: 0.174 for the first, 0.326 for the second.

Compared with CCGGACGA, ATGGGAAT is higher in “PBM E-score” value: -0.0406 for the first, 0.0681 for the second.

First: CAGCACCG
Second: GCGCGGTA
The “PBM E-score” value of the first is lower: -0.189 for the first, 0.0518 for the second.

First: ACCTGCAG
Second: AAGCAGGG
The “PBM E-score” value of the first is higher: -0.0825 for the first, -0.116 for the second.

Going from CGTGTATA to GGTGTATA, the “PBM E-score” value falls from 0.452 to 0.0823.

Compared with CGTGTATC, GGTCTATA is lower in “PBM E-score” value: 0.332 for the first, 0.121 for the second.

First: ATATACAG
Second: CTATACAC
The “PBM E-score” value of the first is lower: 0.131 for the first, 0.213 for the second.

Going from ATATATAC to ATATACAA, the “PBM E-score” value falls from 0.345 to 0.343.

First: ATATACAC
Second: GTATATAC
The “PBM E-score” value of the first is higher: 0.422 for the first, 0.155 for the second.

Going from GTATACAA to GTATACAC, the “PBM E-score” value rises from 0.291 to 0.416.

First: ATATACAT
Second: AAGGTAAC
The “PBM E-score” value of the first is higher: 0.435 for the first, 0.0918 for the second.

First: CACGCCCC
Second: ACTTGAGG
The “PBM E-score” value of the first is higher: 0.0158 for the first, -0.203 for the second.

Going from CATGTGTA to GATGTGTA, the “PBM E-score” value falls from 0.427 to 0.38.

Compared with AATGTGTG, GATGTGCA is lower in “PBM E-score” value: 0.0802 for the first, -0.091 for the second.

Compared with AATGTGTA, CATGTGGA is lower in “PBM E-score” value: 0.371 for the first, 0.144 for the second.

Compared with CATGTGTC, AATGTGTC is lower in “PBM E-score” value: 0.152 for the first, 0.0899 for the second.

Compared with GATGTGGA, AACAAGGC is higher in “PBM E-score” value: -0.0421 for the first, 0.219 for the second.

First: CATCAAGC
Second: ACCCTAAT
The “PBM E-score” value of the first is lower: -0.116 for the first, -0.101 for the second.

Compared with CCTAATCA, GTGTGAGA is lower in “PBM E-score” value: 0.0766 for the first, 0.0378 for the second.

Going from AAAACAGA to ATAAAAAG, the “PBM E-score” value rises from 0.137 to 0.19.

Compared with GGGTAACA, AAGTAACA is higher in “PBM E-score” value: 0.17 for the first, 0.245 for the second.

First: CTGTAACA
Second: ATGTAACA
The “PBM E-score” value of the first is lower: 0.223 for the first, 0.454 for the second.

First: GCGTAACA
Second: GTGTAACA
The “PBM E-score” value of the first is lower: 0.29 for the first, 0.411 for the second.

Going from AGGAGTGG to ACCCGAGA, the “PBM E-score” value falls from -0.145 to -0.255.

Compared with AGTCTGCG, ACCAGAAT is higher in “PBM E-score” value: -0.0616 for the first, 0.0511 for the second.

First: AAACAACT
Second: GCACAACA
The “PBM E-score” value of the first is lower: 0.0928 for the first, 0.187 for the second.

Compared with CCACACCA, GTACAACA is higher in “PBM E-score” value: 0.0331 for the first, 0.395 for the second.

First: ACACAACA
Second: AAACAACA
The “PBM E-score” value of the first is higher: 0.381 for the first, 0.367 for the second.

First: AAACAACC
Second: ACACACCA
The “PBM E-score” value of the first is lower: 0.168 for the first, 0.369 for the second.

First: ATACAACA
Second: CCACAACA
The “PBM E-score” value of the first is higher: 0.355 for the first, 0.0233 for the second.

Going from CTACAACA to TCACACCA, the “PBM E-score” value falls from 0.283 to -0.0124.
